The source of these data is PubChem BioAssay (NCI).

About 83,000 compounds went through this panel and 20% of them were active in at least one assay; those are over-represented in the sample as a whole.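 Assay: single dose, 48 h. Readout: percent growth (0 = no net growth; negative = cell death). Active: <10.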 Unmarked numbers belong to inactive results. The source made the active and inactive calls.

Test systems include SK-MEL-2 melanoma; EKVX NSCLC; SN12C renal; UO-31 renal; TK-10 renal; ACHN renal; CAKI-1 renal; A498 renal; MOLT-4 leukemia; CCRF-CEM leukemia.
What all share (test): NCI-60 one-dose screen, 48 h (100 = growth as untreated, 0 = no growth, -100 = all killed)
What all share (settings): 10 µM unless noted

As for `O=C1c2ccccc2-c2nccc3cc(Cl)nc1c23`, the growth is 22.2% in the assay on SK-MEL-2 melanoma; -17.3% (active) in the assay on EKVX NSCLC; -30.7% (active) in the assay on SN12C renal; -18.5% (active) with UO-31 renal; 61.1% in the assay on TK-10 renal; -46.4% (active) in the assay with ACHN renal. Moreover, the results for the growth with CAKI-1 renal, with A498 renal and with MOLT-4 leukemia were 32.9%, 90.2% and 26%, respectively.

Consider `O=c1[nH]c(-c2ccccn2)nc2sc3c(c12)CCCCC3`, for which the growth in the assay with SK-MEL-2 melanoma is 74.4%; with EKVX NSCLC, 32.8%; in the assay on SN12C renal it was 51.2%; with UO-31 renal it was 32.6%; in the assay on TK-10 renal it was 49.5%; in the assay on ACHN renal, 36.2%. Besides, the growth is 38.5% in the assay with CAKI-1 renal, 59.4% in the assay with A498 renal and 32.1% in the assay with MOLT-4 leukemia.

As to `COc1cc(NCCCCCN=C(N)NC(N)=NC(C)C)c2ncccc2c1`, the growth was 20.1% in the assay on SK-MEL-2 melanoma; 42.2% in the assay on EKVX NSCLC; 25.9% with SN12C renal; 76.7% with UO-31 renal; 66.7% in the assay with TK-10 renal; 105% with ACHN renal. Moreover, the growth with CAKI-1 renal was 100%; with A498 renal it was 110%; in the assay on MOLT-4 leukemia, 27.9%.

For the compound `COCCCN=C(N)c1ccc(NC(=O)c2ccc(C(=O)Nc3ccc(C(N)=NCCCOC)cc3)cc2)cc1`, the growth in the assay on SK-MEL-2 melanoma is 102%; in the assay on EKVX NSCLC it was 76.9%; in the assay on SN12C renal it was 95%; in the assay with UO-31 renal, 96.6%; with TK-10 renal, 113%; with ACHN renal, 113%. The growth in the assay with CAKI-1 renal was 95.2%; with A498 renal it was 208%; with CCRF-CEM leukemia, 108%; with MOLT-4 leukemia, 85.9%.

Turning to `c1ccc(CSc2ncnc3nc[nH]c23)nc1`, the growth in the assay with SK-MEL-2 melanoma was 112%; in the assay with EKVX NSCLC it was 99.6%; in the assay with SN12C renal, 98.6%; with UO-31 renal it was 96.4%; in the assay with TK-10 renal it was 101%; in the assay on ACHN renal, 105%. The growth was 57% in the assay on CAKI-1 renal, 102% with A498 renal, 102% with CCRF-CEM leukemia and 97.7% in the assay with MOLT-4 leukemia.

In the case of `Nc1c(C(=O)Nc2ccccc2)sc2nc3c(cc12)CN(CCc1ccccc1)CC3`, the growth in the assay on SK-MEL-2 melanoma was 105%; in the assay on EKVX NSCLC, 88.3%; in the assay on SN12C renal, 89.4%; with UO-31 renal, 80.3%; with TK-10 renal, 113%; in the assay with ACHN renal, 95.3%. In addition, the growth in the assay with CAKI-1 renal was 86.9%; with A498 renal, 91.3%; in the assay with CCRF-CEM leukemia, 104%; in the assay on MOLT-4 leukemia, 104%.

In the case of `CC(C)(C)n1cc(-c2ccnc(NCCCNS(=O)(=O)c3cccc4ccccc34)c2)c(-c2cccc(O)c2)n1`, the growth in the assay with SK-MEL-2 melanoma was 30.1%; in the assay with EKVX NSCLC, 42.3%; in the assay with SN12C renal it was 36.7%; in the assay on UO-31 renal, 44.8%; in the assay with TK-10 renal, 74.8%; with ACHN renal, 36.7%. For the same compound, the growth in the assay with CAKI-1 renal is 40.4%; in the assay on A498 renal it was 48%; in the assay on CCRF-CEM leukemia, 22.1%; in the assay on MOLT-4 leukemia, 7.2% (active).

Consider `CCN(CC)CCCCNc1ccc(NCCCCN(CC)CC)c2c1C(=O)c1ccccc1C2=O`, for which the growth is 105% in the assay with SK-MEL-2 melanoma; 100% in the assay on EKVX NSCLC; 84.1% in the assay on SN12C renal; 62.3% with UO-31 renal; 57.8% in the assay on TK-10 renal; 88.4% in the assay with ACHN renal. Moreover, the growth with CAKI-1 renal was 81.5%; in the assay on A498 renal, 110%; in the assay with CCRF-CEM leukemia, 78.6%; in the assay with MOLT-4 leukemia, 62.9%.

With `CCCCCCCCCCCCCC1=NCCN1CCO`, the growth with SK-MEL-2 melanoma is 114%; with EKVX NSCLC, 112%; with SN12C renal, 69.2%; in the assay with UO-31 renal it was 54.5%; with TK-10 renal, 123%; in the assay with ACHN renal, 78.1%. Also, the growth is 90.7% with CAKI-1 renal, 108% with A498 renal, 7.19% (active) in the assay on CCRF-CEM leukemia and -1.68% (active) with MOLT-4 leukemia.

With `CN(CC(=O)N(Cc1ccc(C2CCCCC2)cc1)c1ccc(C(=O)NO)cc1)S(=O)(=O)c1c(F)c(F)c(F)c(F)c1F`, the growth in the assay on SK-MEL-2 melanoma was 81.2%; in the assay on EKVX NSCLC, 106%; with SN12C renal, 86.1%; with UO-31 renal, 69.1%; with TK-10 renal, 87.4%; with ACHN renal, 79.6%. The growth in the assay with CAKI-1 renal was 87.4%; in the assay with A498 renal it was 95.7%; with CCRF-CEM leukemia, 41.9%; in the assay on MOLT-4 leukemia, 39.2%.

As for `Cc1ccc2cnc(N)c(C#Cc3cncc(C(=O)Nc4ccc(CN5CCN(C)CC5)c(C(F)(F)F)c4)c3)c2c1`, the growth in the assay on SK-MEL-2 melanoma is -62.1% (active); in the assay on EKVX NSCLC, -93.9% (active); with SN12C renal, -97.5% (active); with UO-31 renal it was -93.3% (active); in the assay on TK-10 renal it was -94.4% (active); in the assay on ACHN renal, -99.6% (active). Also, the growth was -95.1% (active) with CAKI-1 renal, -94.2% (active) with A498 renal and -54.8% (active) in the assay on MOLT-4 leukemia.

`COc1cnc2c(c1)C(=O)c1c-2n(CCCN2CCCC2)c(=O)c2cc([N+](=O)[O-])ccc12`: the growth in the assay on SK-MEL-2 melanoma was 13.8%; in the assay with EKVX NSCLC, 21.7%; with SN12C renal it was 8.36% (active); in the assay on UO-31 renal, -96.3% (active); in the assay on TK-10 renal, 13.2%; in the assay on ACHN renal it was -91.2% (active). The growth is -13.6% (active) with CAKI-1 renal, -97.9% (active) in the assay on A498 renal, -16.1% (active) with CCRF-CEM leukemia and 1.49% (active) in the assay on MOLT-4 leukemia.

As for `O=C(O)c1c([N+](=O)[O-])cnc2ccccc12`, the growth in the assay with SK-MEL-2 melanoma was 102%; with EKVX NSCLC, 58.2%; with SN12C renal it was 97.2%; in the assay on UO-31 renal, 64.9%; with TK-10 renal it was 102%; with ACHN renal it was 111%. Further, the growth in the assay on CAKI-1 renal is 98%; in the assay on A498 renal, 118%; in the assay on CCRF-CEM leukemia, 127%; with MOLT-4 leukemia, 105%.

As to `O=S(=O)(Nc1ccc(Cl)cc1Cl)c1ccc(-c2cnc(C3CC3)o2)cc1`, the growth with SK-MEL-2 melanoma is 33.3%; in the assay with EKVX NSCLC, 38.1%; with SN12C renal, 51.4%; with UO-31 renal, 53.7%; in the assay on TK-10 renal, 48.4%; in the assay with ACHN renal, 53.6%. The figures for the growth in the assay with CAKI-1 renal, with A498 renal and with MOLT-4 leukemia were 38.8%, -21% (active) and 24.3%, respectively.
